Assay results: publication PMC7862700, “An all-to-all approach to the identification of sequence-specific readers for epigenetic DNA modifications on cytosine”

Assays:
Test in all cases: DAPPL (digital affinity profiling via proximity ligation, sequencing); 10 mM Tris-HCl pH 7.5, 50 mM NaCl, 1 mM DTT, 4% glycerol, room temperature, 30 min; GST-TFs on glutathione beads, 16-mer random dsDNA library, 0.1% formaldehyde crosslink after washing; high values mean tight binding
Settings in all cases: protein: recombinant; tags: N-terminal GST; dsDNA, one strand shown
FLI1 = biological target: T1, FLI1 (Homo sapiens, UniProt Q01543 1-452)
T1 sequence: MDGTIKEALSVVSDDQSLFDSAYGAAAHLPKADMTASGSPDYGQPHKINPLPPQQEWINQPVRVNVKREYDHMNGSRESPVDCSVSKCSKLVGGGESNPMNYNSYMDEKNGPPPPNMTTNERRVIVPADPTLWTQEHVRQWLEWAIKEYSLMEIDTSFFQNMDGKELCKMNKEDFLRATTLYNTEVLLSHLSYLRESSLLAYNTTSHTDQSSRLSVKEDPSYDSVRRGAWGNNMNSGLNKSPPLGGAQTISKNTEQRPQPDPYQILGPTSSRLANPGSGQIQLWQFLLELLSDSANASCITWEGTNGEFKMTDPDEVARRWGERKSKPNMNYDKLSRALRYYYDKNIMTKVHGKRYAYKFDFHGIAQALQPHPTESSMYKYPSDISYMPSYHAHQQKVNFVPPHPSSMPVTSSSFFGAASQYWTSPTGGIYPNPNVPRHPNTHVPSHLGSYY
Outline: (§1)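 Binding signal is defined as a hexamer's read frequency for one factor over its frequency for the tag-only sample. To obtain reads, GST-fused human transcription factors were expressed in yeast, captured on glutathione beads, barcoded with DNA and pooled with that sample. Pools met 200 nmole of a 16-mer random double-stranded DNA library in Tris/NaCl/DTT/glycerol buffer for 30 min at room temperature before washing, 0.1% formaldehyde crosslinking, proximity ligation (BsaI/T4 ligase, 1 h, 37 °C), PCR and Illumina NextSeq500 sequencing.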

ELF1 = ELF1 (Homo sapiens, UniProt P32519 1-619)
Sequence of ELF1 (P32519 whole entry): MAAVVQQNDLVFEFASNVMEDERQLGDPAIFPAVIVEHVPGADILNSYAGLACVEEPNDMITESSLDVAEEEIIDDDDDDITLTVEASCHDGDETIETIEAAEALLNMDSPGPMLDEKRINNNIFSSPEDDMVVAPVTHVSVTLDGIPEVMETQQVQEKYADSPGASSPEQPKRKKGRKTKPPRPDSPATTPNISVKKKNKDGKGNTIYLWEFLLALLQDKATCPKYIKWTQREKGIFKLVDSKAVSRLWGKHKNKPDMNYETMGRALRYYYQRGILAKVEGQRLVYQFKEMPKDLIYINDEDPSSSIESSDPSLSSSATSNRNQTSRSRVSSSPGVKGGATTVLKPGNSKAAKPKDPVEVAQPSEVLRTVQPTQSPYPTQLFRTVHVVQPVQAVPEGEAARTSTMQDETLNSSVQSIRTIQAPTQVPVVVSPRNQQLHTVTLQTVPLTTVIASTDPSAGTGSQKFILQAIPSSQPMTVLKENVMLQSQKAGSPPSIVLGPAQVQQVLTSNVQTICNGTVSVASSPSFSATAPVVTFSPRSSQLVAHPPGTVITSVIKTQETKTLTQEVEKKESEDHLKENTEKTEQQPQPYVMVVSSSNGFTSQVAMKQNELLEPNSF
Outline: as §1

SPI1 = SPI1 (Homo sapiens, UniProt P17947 1-270)
Outline: as §1

SPIB = SPIB (Homo sapiens, UniProt Q01892 1-262)
Sequence of SPIB (Q01892 whole entry): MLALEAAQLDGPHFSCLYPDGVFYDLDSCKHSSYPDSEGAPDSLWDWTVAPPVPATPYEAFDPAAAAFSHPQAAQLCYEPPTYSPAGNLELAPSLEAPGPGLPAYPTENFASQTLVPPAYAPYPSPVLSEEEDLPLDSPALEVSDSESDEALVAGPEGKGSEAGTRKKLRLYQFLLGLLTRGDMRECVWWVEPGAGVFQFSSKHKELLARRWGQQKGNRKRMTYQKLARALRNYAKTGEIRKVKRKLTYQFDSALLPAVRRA
Outline: as §1

ELK3 = biological target: T2, ELK3 (Homo sapiens, UniProt P41970 1-407)
T2 sequence: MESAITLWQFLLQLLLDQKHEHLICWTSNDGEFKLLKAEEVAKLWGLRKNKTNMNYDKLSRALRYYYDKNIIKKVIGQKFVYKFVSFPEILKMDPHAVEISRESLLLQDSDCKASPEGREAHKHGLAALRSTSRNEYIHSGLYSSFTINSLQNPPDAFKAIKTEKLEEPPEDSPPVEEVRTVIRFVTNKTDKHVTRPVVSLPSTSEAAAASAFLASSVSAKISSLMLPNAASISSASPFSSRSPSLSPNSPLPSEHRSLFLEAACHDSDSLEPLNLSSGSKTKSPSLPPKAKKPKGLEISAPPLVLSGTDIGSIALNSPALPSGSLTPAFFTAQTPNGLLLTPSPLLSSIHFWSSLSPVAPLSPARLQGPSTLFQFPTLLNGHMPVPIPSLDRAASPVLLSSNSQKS
Outline: as §1

ETV5 = ETV5 (Homo sapiens, UniProt P41161 1-510)
Sequence of ETV5 (P41161 whole entry): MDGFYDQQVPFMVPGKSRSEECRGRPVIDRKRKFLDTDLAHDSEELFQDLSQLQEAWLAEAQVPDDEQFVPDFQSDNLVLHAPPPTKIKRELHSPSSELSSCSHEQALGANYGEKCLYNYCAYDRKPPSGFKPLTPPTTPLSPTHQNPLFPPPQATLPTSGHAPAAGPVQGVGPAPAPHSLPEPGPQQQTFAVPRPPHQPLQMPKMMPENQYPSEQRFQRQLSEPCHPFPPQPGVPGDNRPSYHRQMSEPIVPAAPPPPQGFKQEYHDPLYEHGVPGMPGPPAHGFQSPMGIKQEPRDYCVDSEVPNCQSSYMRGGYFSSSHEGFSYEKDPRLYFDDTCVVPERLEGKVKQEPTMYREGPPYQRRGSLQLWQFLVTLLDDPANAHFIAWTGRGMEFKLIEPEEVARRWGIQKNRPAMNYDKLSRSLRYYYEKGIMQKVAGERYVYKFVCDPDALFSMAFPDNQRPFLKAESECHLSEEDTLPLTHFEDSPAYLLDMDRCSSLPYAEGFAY
Outline: as §1

SPIC = biological target: T3, SPIC (Homo sapiens, UniProt Q8N5J4 1-248)
T3 sequence: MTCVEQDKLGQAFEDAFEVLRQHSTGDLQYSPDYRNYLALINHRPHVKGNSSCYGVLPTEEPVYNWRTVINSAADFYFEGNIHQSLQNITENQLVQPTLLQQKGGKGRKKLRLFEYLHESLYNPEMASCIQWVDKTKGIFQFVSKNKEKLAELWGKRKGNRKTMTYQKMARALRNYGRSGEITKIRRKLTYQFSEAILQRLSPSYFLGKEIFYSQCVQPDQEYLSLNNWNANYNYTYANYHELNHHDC
Outline: as §1

ERF = biological target: T4, ERF (Homo sapiens, UniProt P50548 1-548)
T4 sequence: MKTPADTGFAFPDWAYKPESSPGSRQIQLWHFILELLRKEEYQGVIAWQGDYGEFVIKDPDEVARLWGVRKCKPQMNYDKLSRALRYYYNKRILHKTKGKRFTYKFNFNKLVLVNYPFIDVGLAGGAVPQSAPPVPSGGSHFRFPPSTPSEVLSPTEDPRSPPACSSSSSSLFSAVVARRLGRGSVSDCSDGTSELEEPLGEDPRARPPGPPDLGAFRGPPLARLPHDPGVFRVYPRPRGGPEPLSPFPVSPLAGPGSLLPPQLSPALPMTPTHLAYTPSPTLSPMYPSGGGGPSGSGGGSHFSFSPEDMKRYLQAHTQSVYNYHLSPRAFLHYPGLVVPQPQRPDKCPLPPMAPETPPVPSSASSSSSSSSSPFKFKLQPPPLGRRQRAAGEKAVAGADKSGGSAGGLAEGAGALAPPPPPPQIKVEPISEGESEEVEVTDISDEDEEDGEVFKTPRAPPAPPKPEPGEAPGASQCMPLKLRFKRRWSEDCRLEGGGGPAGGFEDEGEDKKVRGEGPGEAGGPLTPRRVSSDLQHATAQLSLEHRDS
Outline: as §1

ETV3L = biological target: T5, ETV3L (Homo sapiens, UniProt Q6ZN32 1-361)
T5 sequence: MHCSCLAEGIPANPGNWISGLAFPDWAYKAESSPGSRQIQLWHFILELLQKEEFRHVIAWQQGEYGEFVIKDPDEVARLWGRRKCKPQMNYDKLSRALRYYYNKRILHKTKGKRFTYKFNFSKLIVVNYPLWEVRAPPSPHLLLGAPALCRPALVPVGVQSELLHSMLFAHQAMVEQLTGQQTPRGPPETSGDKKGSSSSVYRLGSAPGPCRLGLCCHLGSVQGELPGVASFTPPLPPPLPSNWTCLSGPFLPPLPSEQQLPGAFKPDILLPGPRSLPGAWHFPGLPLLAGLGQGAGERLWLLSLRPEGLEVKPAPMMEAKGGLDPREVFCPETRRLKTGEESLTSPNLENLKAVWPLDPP
Outline: as §1

ETS2 = biological target: T6, ETS2 (Homo sapiens, UniProt P15036 1-469)
T6 sequence: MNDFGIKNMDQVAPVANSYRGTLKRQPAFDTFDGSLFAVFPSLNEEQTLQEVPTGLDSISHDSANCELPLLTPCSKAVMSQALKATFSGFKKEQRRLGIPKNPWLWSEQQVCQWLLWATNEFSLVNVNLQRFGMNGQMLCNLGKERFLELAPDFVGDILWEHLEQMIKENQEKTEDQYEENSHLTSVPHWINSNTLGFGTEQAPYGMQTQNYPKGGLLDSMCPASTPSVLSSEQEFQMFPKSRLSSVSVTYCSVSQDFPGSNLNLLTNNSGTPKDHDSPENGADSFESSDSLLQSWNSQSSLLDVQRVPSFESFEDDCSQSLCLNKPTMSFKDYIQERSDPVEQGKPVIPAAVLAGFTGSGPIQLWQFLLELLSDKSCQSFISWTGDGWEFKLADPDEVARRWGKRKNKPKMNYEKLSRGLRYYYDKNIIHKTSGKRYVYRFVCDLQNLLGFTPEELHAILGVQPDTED
Outline: as §1

SPDEF = biological target: T7, SPDEF (Homo sapiens, UniProt O95238 1-335)
T7 sequence: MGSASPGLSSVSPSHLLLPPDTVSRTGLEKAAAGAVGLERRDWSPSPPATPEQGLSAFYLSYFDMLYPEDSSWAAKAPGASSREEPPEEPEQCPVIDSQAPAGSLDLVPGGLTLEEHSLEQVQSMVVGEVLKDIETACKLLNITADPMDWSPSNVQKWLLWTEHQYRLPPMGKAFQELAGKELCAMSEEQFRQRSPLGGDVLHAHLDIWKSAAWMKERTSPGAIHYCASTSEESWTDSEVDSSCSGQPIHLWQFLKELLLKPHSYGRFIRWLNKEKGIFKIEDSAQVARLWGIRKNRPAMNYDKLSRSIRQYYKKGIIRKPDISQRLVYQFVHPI
Outline: as §1

ETV6 = ETV6 (Homo sapiens, UniProt P41212 1-452)
Sequence of ETV6 (P41212 whole entry): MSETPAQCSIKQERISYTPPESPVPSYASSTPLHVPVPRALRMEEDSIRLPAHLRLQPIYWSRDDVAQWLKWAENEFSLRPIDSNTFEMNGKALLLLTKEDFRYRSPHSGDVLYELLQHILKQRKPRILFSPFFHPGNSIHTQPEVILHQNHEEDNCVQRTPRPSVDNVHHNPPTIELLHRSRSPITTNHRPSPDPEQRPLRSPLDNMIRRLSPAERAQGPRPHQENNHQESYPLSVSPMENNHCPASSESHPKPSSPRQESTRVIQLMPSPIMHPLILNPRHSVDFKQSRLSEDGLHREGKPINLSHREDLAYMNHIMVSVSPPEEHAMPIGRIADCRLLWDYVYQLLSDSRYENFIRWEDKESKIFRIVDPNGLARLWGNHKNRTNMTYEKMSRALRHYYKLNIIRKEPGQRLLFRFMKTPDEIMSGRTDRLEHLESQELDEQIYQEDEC
Outline: as §1

## GTTATA
FLI1
  binding signal: 1.12 fold enrichment (6-mer frequency, TF over GST control)
ELF1
  binding signal: 1.03 fold enrichment (6-mer frequency, TF over GST control)
SPI1
  binding signal: 1.01 fold enrichment (6-mer frequency, TF over GST control)
SPIB
  binding signal: 1.03 fold enrichment (6-mer frequency, TF over GST control)
ELK3
  binding signal: 1.06 fold enrichment (6-mer frequency, TF over GST control)
ETV5
  binding signal: 1.04 fold enrichment (6-mer frequency, TF over GST control)
SPIC
  binding signal: 1.15 fold enrichment (6-mer frequency, TF over GST control)
ERF
  binding signal: 1.03 fold enrichment (6-mer frequency, TF over GST control)
ETV3L
  binding signal: 1.06 fold enrichment (6-mer frequency, TF over GST control)
ETS2
  binding signal: 1.06 fold enrichment (6-mer frequency, TF over GST control)
SPDEF
  binding signal: 1.03 fold enrichment (6-mer frequency, TF over GST control)
ETV6
  binding signal: 1 fold enrichment (6-mer frequency, TF over GST control)
